Assay [1] concerns the target Lysosomal acid glucosylceramidase (Homo sapiens) (UniProt P04062). Nature of the assay: Glucocerebrosidase-p2 (AID 348; in the data active = potency below about 10 µM; also: potency is read from the fitted curve at half-maximal effect). The conditions noted are these: purified GBA, blue fluorogenic substrate, 40 min. The procedure, abridged:
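Normal human glucocerebrosidase (0.2 nM) with blue fluorogenic substrate (80 uM final) in citrate/phosphate pH 5.9 with 10mM sodium taurocholate, 0.01% tween-20; 40 min RT, NaOH/glycine stop; fluorescence Ex 365/Em 440; AC50 from a titration from 0.6 nM upwards.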

Assay [2] is described as follows: AP1 Signaling Pathway (AID 357; active = well fitted curve in either direction with a large enough effect, not every such curve was filed as active; also: % is scaled to controls: 0 for no effect and ±100 for the full control effect). Particulars: ME-180 AP-1-bla reporter, EGF-induced, beta-lactamase ratio, 5 h; at 7.69 µM (top of the series) unless noted. The procedure, abridged: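 ME-180 cells with beta-lactamase reporter under AP-1 response element, stimulated with EC50 EGF; compounds tested in titration series, 5 h at 37 °C. CCF4 substrate added 2.5 h at room temperature; 460/530 nm emission ratio gave %activity and AC50.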

Assay [3] addresses Cytochrome P450 1A2 (Homo sapiens) (UniProt P05177). Put plainly: p450-cyp1a2 (AID 410; calls by dose curve; also: potency is read from the fitted curve at half-maximal effect). Particulars: recombinant CYP1A2, luciferin-ME demethylation, luminescence; series mostly up to 57 µM. The procedure, abridged:
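O-Demethylation of luciferin 6' methyl ether by human CYP1A2 is monitored as luciferase luminescence. Substrate sits at Km (100uM); enzyme is 20nM. Values are scaled to 57 uM furafylline as maximal inhibition.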

Assay [4] in a line: NFAT Signaling Pathway (AID 444; active = well fitted curve in either direction with a large enough effect, not every such curve was filed as active;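 also: carbachol stimulus at about its EC50 of 1 µM final; % is scaled to controls: 0 for no effect and ±100 for the full control effect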). Particulars: Jurkat NFAT-bla M1, carbachol, beta-lactamase ratio, 5 h; at 7.69 µM (top of the series) unless noted. The procedure, abridged:
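Jurkat cells with NFAT-driven β-lactamase reporter and co-expressed M1 receptor, stimulated with carbachol (final 1 uM, ~EC50), compound titration, 5 h at 37 °C. CCF4 loaded 1 h at RT; 460/530 nm ratio gave %activity and AC50.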

A short description of assay [5]: Stat Signaling Pathway (AID 446; active = well fitted curve in either direction with a large enough effect, not every such curve was filed as active;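 also: ME-180 cervical cancer cells given 40 pM IL-6 alongside compound; SIE-controlled beta-lactamase reporter measured as 460/530 nm FRET emission ratio; % is scaled to controls: 0 for no effect and ±100 for the full control effect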). Particulars: ME-180 (cervical carcinoma) SIE beta-lactamase reporter, IL-6 stimulated, 5 h; at 7.69 µM (top of the series) unless noted. The procedure, abridged:
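Overnight-plated ME-180 cells bearing a STAT Inducible Element beta-lactamase reporter; 5 h co-exposure to compound and 40 pM IL-6; values normalized to 300 pM IL-6 and 125 nM JAK inhibitor controls.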

Assay [6] concerns the target Glucocorticoid receptor (Homo sapiens) (UniProt P04150). Nature of the assay: GR-GFP Redistribution (AID 450;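 active = compounds whose dose series gives a full or clear partial fitted curve of increased nuclear translocation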; also: potency is read from the fitted curve at half-maximal effect). Particulars: U2OS GR-GFP nuclear translocation, laser cytometry, 2 h.
Assay [7] has the same target. Nature of the assay: GR-EFC Redistribution (AID 451; calls by dose curve; also: potency is read from the fitted curve at half-maximal effect). The conditions noted are these: CHO-K1 GR-EFC translocation, beta-gal luminescence, 2 h. In a few lines: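 CHO-K1 cells expressing nuclear EA and GR-ED fragments of b-gal; compounds titrated up to 46 uM final, 2 h at 37 C. GR nuclear translocation read as complemented b-gal luminescence after 1 h RT detection.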

The target of assay [8] is Mitogen-activated protein kinase 10 (Mus musculus) (UniProt Q61831). Put plainly: JNK3 AlphaScreen Assay (AID 530; active = well fitted curve in either direction with a large enough effect, not every such curve was filed as active;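 also: kinase came from lysate of stimulated human HepG2 cells; signal reports phosphorylation of biotinylated GST-cJun 1-79 at Ser73 with 10 µM ATP; % is scaled to controls: 0 for no effect and ±100 for the full control effect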). Particulars: JNK3 lysate, c-Jun phosphorylation; series mostly up to 57.1 µM. In a few lines: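 Activity was read by AlphaScreen after JNK3-containing HepG2 lysate (cytokine pre-activated) phosphorylated biotinylated GST-cJun with 10 uM ATP at room temperature. Phospho-Ser73 cJun antibody with Protein-A acceptor beads provided detection.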

Assay [9] has as its target 3',5'-cyclic-AMP phosphodiesterase 4B (Homo sapiens) (UniProt Q07343). Nature of the assay: qHTS Assay for Inhibitors of PDE-IV (AID 607; active = well fitted activation curve with a large enough effect in the main read-out, with a control signal flat, not every such curve was filed as active; also: % of control where 0% means no effect). The conditions noted are these: HEK293 ACTOne CNG channel cells, membrane potential fluorescence; series mostly up to 22.9 µM. The procedure, abridged:
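Live HEK293 cells with a modified cyclic nucleotide-gated (CNG) channel report intracellular cAMP via membrane-potential dye fluorescence (ex 535/em 590 nm). Endogenous PDE-IV was targeted. Compounds were tested at up to 22.9 uM final; RO 20-1724 100 uM served as control.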
In general terms: Quantitative high-throughput screening tests each substance at several concentrations.

The target in assay [10] is Dual specificity protein kinase CLK4 (Homo sapiens) (UniProt Q9HAZ1). Put plainly: qHTS Assay for Inhibitors of CDC-like Kinase 4 (Kinase-Glo Assay) (AID 1770). Also: % is scaled to controls: 0 for no effect and ±100 for the full control effect; nearly all actives have a fitted effect of over 65% in size. Particulars: recombinant Clk4, Kinase-Glo ATP depletion luminescence; series mostly up to 66.7 µM. In a few lines:
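Substrate mix (RS peptide 100 uM, ATP 1 uM) dispensed, compound pinned in, then Clk4 added to 25 nM final. Incubated 4.5 h at RT; Kinase-Glo reagent added, luminescence read after 5 min.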

The target is the same in assay [11]. Nature of the assay: qHTS Assay for Inhibitors of CDC-like Kinase 4 (ADP-Glo Assay) (AID 1771). Also: % is scaled to controls: 0 for no effect and ±100 for the full control effect; nearly all actives have a fitted effect of over 70% in size. The conditions noted are these: recombinant CLK4, ADP-Glo luminescence; series mostly up to 80 µM. The procedure, abridged:
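Compounds are pin-transferred onto substrate mix (100 uM RS peptide, 1 uM ATP), then 25 nM Clk4 is added. After 1 hr at room temperature, ADP-Glo reagent runs 45 min, detection reagent 30 min, then luminescence is read.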

Assay [12] shares this target. Nature of the assay: qHTS Assay for Inhibitors of CDC-like Kinase 4 (ADP-FP Assay) (AID 1795).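 Also: recombinant human CLK4 phosphorylating RS repeat peptide at 1 µM ATP; % is scaled to controls: 0 for no effect and ±100 for the full control effect; nearly all actives have a fitted effect of over 60% in size.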 The conditions noted are these: Transcreener ADP fluorescence polarization; series mostly up to 50 µM. The procedure, abridged: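 Clk4 6.25 nM; RS peptide 100 uM; ATP 1 uM; 25 mM Tris pH 7.5, 10 mM MgCl2; 1 h reaction. ADP detected via antibody/orange tracer FP displacement; TG003 positive control.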

The nature of assay [13]: Primary qHTS for small molecule stabilizers of the endoplasmic reticulum resident proteome: Secreted ER Calcium Modulated Protein (SERCaMP) assay (AID 1508630). Also: % is scaled to controls: 0 for no effect and ±100 for the full control effect. Particulars: SH-SY5Y GLuc-SERCaMP (Gaussia luciferase released on ER calcium loss) secretion, thapsigargin, luminescence; series mostly up to 38.4 µM. The procedure, abridged:
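The SH-SY5Y reporter protocol was run at 3 concentrations up to 38.3 uM (primary) or 11 concentrations (follow-up): 16 h compound, 100 nM thapsigargin for 4 h, then extracellular luciferase luminescence.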

Assay [14] deals with Ubiquitin carboxyl-terminal hydrolase 1 (Homo sapiens) (UniProt O94782). Nature of the assay: Inhibitors of USP1/UAF1: Pilot qHTS (AID 504865). Also: nearly all actives have a fitted effect of over 35% in size. Also: potency is read from the fitted curve at half-maximal effect. Particulars: purified USP1/UAF1, Ub-rhodamine cleavage fluorescence; series mostly up to 54.9 µM. The procedure, abridged: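 In 50mM HEPES pH 7.8 containing 0.5mM EDTA, 1mM TCEP, 0.1 mg/ml BSA and 0.01% Tween-20, 1nM USP1/UAF1 is exposed to compound for 15 min, then Ub-Rho (150nM final) is added and fluorescence is read over time.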

The target of assay [15] is Cytochrome P450 3A4 (Homo sapiens) (UniProt P08684). Put plainly: qHTS Assay for Activators of Cytochrome P450 3A4 (AID 885). Also: nearly all actives have a fitted effect of over 65% in size. Particulars: recombinant CYP3A4, Luciferin-PPXE luminescence, 60 min; series mostly up to 57.1 µM. In a few lines: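 Using 20nM recombinant human CYP3A4 in potassium phosphate (200mM), substrate Luciferin-PPXE at 25uM, luminescent luciferin detection followed a 60-min RT NADPH reaction; data scaled to 57 uM ketoconazole.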

For assay [16], the target named is Cytochrome P450 2C19 (Homo sapiens) (UniProt P33261). Nature of the assay: qHTS Assay for Inhibitors and Substrates of Cytochrome P450 2C19 (AID 899). Also: potency is read from the fitted curve at half-maximal effect; nearly all actives have a fitted effect of over 60% in size. The conditions noted are these: recombinant CYP2C19, luciferin-H EGE luminescence; series mostly up to 57.1 µM. In a few lines:
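5 nM human CYP2C19 with 10uM Luciferin-H EGE (at KM) in 50mM KPO4, compound preincubated 10 min at 37C, then NADPH regeneration for 60 min at 37C. Luciferin read by luminescence after detection reagent; normalized to 57uM ketoconazole as full inhibition.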

The text below walks through data of PubChem BioAssay (NCATS).

Each structure is given as a SMILES string. A number with no mark means an inactive call. Records with an inconclusive call do not appear. The source made the active and inactive calls. Unless noted, calls follow the shape of the dose curve; as a rule, active = well fitted curve in the direction sought with a large enough effect; inconclusive = small, poorly fitted or top-dose-only effect, or another doubt; inactive = no such curve, though single readings can be large; an effect the other way counts as inactive or inconclusive.

Chain of Ubiquitin carboxyl-terminal hydrolase 1 (Homo sapiens) (O94782 whole entry, looked up): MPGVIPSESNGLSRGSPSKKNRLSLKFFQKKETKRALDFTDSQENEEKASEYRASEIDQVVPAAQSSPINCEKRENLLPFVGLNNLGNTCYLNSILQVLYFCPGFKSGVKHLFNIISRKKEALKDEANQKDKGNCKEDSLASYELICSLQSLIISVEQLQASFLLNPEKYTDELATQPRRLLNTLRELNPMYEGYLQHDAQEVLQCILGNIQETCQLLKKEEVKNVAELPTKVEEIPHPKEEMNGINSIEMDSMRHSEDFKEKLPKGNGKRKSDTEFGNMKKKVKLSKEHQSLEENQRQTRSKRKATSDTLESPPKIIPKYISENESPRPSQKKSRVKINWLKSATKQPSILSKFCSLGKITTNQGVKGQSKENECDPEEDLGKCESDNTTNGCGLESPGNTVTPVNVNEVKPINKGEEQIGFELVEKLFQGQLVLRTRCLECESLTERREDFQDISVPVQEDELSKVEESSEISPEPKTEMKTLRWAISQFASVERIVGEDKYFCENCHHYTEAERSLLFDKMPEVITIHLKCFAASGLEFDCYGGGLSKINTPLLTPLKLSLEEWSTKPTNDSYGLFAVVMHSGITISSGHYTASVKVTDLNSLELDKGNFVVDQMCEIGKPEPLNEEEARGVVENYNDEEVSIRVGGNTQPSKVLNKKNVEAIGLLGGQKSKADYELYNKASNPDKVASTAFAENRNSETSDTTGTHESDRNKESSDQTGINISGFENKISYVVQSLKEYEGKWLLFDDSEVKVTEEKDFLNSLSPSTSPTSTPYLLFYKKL
Chain of Cytochrome P450 1A2 (Homo sapiens) (P05177 whole entry, looked up): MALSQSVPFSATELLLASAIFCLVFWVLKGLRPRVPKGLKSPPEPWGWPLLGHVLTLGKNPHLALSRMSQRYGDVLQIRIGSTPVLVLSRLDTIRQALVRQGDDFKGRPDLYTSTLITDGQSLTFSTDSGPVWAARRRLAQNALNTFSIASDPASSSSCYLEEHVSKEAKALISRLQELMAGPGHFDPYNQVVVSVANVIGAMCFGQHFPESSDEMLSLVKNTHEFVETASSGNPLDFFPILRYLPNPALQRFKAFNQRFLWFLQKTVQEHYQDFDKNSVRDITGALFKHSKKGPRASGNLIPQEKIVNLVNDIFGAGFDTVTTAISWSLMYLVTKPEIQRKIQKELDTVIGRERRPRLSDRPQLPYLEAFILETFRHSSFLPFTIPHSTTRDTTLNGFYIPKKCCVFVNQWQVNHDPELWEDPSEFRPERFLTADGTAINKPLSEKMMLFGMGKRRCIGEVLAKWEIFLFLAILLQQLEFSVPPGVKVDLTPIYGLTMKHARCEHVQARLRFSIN
Chain of Lysosomal acid glucosylceramidase (Homo sapiens) (P04062 whole entry, looked up): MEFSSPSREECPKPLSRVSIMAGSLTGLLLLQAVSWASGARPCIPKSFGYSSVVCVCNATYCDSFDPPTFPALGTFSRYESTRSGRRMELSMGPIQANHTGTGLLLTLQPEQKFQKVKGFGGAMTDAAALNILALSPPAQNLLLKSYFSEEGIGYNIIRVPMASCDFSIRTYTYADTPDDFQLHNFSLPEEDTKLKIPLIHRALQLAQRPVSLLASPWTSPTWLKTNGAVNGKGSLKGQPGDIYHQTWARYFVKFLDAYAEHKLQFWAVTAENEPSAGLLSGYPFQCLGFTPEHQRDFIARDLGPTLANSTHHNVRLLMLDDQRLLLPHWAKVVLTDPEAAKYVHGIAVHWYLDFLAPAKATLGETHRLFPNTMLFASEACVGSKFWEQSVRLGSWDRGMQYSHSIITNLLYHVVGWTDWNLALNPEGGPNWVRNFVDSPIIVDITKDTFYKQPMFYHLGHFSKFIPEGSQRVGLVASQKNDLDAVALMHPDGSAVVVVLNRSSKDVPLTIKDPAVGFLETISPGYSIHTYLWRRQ
Chain of 3',5'-cyclic-AMP phosphodiesterase 4B (Homo sapiens) (Q07343 whole entry, looked up): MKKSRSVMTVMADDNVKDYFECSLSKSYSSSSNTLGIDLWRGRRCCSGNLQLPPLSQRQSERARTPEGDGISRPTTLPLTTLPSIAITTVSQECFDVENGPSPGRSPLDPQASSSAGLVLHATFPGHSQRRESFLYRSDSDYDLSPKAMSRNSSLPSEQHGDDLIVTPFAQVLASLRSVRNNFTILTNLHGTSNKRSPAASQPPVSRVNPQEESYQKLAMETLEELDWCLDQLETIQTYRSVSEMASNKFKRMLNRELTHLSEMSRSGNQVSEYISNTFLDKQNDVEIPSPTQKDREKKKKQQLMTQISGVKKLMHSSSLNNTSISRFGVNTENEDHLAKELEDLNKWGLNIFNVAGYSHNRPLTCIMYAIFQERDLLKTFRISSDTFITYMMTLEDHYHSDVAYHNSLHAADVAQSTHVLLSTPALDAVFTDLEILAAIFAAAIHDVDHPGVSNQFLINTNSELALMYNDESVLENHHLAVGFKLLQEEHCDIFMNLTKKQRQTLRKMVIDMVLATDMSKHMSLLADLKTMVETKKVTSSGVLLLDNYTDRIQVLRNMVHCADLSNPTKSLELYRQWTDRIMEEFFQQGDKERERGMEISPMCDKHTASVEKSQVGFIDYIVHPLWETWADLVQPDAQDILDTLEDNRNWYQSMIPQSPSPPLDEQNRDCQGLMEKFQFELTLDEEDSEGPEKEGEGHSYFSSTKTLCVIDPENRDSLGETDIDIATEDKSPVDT
Chain of Glucocorticoid receptor (Homo sapiens) (P04150 whole entry, looked up, the tested form may be a part): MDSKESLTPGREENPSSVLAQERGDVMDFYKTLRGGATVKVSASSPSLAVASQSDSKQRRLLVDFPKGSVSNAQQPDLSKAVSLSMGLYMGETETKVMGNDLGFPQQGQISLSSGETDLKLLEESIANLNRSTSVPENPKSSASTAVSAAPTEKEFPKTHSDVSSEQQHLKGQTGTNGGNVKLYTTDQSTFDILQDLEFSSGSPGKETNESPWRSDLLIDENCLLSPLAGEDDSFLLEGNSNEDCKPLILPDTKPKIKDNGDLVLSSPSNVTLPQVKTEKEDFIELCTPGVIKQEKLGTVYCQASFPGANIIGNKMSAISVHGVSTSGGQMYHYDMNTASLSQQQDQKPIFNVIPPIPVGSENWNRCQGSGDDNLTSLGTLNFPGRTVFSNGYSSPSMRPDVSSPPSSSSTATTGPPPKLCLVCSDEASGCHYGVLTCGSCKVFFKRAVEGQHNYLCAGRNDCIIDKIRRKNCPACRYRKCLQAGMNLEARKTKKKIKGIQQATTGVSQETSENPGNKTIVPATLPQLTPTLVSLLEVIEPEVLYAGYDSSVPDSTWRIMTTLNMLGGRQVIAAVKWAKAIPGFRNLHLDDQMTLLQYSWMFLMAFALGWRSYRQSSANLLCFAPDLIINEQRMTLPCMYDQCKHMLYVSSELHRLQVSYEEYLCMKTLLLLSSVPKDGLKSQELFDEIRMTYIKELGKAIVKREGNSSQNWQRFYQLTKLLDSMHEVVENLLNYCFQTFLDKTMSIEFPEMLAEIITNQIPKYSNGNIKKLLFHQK
Chain of Dual specificity protein kinase CLK4 (Homo sapiens) (Q9HAZ1 whole entry, looked up): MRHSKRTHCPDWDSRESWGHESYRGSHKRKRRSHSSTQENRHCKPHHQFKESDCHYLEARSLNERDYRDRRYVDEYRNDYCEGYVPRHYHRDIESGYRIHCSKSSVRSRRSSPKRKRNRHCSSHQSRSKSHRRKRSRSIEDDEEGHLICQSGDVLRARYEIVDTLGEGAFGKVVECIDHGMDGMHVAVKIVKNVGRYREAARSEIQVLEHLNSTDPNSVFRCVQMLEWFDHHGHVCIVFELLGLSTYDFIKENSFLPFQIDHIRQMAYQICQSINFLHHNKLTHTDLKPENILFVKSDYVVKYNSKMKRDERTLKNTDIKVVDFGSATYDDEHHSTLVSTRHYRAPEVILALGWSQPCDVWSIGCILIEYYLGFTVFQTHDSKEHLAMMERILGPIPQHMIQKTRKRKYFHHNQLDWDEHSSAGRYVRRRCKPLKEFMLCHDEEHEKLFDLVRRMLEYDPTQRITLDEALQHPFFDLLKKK
Chain of Cytochrome P450 3A4 (Homo sapiens) (P08684 whole entry, looked up): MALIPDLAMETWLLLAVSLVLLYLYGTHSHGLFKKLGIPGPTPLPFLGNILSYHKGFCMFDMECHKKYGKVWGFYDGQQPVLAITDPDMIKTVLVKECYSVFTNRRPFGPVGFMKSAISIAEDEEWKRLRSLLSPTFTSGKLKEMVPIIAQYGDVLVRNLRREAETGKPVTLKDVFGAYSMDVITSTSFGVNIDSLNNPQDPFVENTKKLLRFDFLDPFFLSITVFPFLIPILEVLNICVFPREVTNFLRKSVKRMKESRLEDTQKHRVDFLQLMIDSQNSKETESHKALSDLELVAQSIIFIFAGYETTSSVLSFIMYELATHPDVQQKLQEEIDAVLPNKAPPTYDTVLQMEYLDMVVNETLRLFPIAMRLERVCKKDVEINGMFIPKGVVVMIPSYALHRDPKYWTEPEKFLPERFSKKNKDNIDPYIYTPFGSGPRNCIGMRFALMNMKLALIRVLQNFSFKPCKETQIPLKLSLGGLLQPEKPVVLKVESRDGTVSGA
Chain of Cytochrome P450 2C19 (Homo sapiens) (P33261 whole entry, looked up): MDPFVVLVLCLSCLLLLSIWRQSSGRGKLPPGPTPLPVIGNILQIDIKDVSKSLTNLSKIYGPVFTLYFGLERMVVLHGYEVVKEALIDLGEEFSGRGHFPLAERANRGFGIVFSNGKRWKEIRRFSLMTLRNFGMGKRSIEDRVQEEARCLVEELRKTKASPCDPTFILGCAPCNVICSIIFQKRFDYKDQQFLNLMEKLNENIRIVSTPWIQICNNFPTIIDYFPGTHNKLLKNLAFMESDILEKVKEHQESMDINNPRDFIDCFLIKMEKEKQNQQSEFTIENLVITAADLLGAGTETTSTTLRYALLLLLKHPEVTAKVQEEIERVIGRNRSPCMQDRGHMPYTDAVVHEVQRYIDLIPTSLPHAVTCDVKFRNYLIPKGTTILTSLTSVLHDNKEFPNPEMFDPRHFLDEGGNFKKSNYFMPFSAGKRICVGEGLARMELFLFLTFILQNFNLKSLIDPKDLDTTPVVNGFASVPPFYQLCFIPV

For `COCCn1c(=O)c(-c2cc(F)cc(F)c2)nc2cnc(N(C)C)nc21`, the Potency in assay [1] is over 11.4 µM; in assay [3] it was 5.01 µM (active); in [6], over 9.22 µM; in assay [7] it was over 46 µM. Besides, the results for the activity change, negative = inhibition in [2] and in assay [4] were 3.27% and -6.48%, respectively. Further, in [5], the activity, negative = inhibition is -2%. Moreover, the Potency result in [8], in [9], in assay [10], in assay [11] and in assay [12] was “inactive” in each case. Besides, the result in [13] was inactive.
As for `COc1cccc(Nc2ncc3nc(-c4cccs4)c(=O)n(Cc4cccs4)c3n2)c1`, the Potency was over 11.4 µM in [1]; 2 µM (active) in assay [3]; over 9.22 µM in [6]; over 46 µM in assay [7]; 20 µM (active) in assay [14]. Further, the activity change, negative = inhibition in assay [2] was -19.6%. The activity, negative = inhibition in assay [5] was -4.04%. For the same compound, the Potency entry in [8], in [9], in assay [10], in assay [11] and in assay [12] was “inactive” throughout. For the same compound, in [13], the outcome was inactive.
In the case of `CCNc1ncc2nc(-c3cccs3)c(=O)n(Cc3ccc(F)cc3)c2n1`, the Potency is over 11.4 µM in assay [1]; 10 µM (active) in assay [3]; over 9.22 µM in assay [6]; over 46 µM in assay [7]; 20 µM (active) in assay [14]. Moreover, the activity change, negative = inhibition is 24.9% in assay [2] and -12.4% in [4]. The Potency entry in assay [9], in [15], in assay [10], in assay [11] and in assay [12] was “inactive” throughout. The result in [13] was inactive.
As to `COc1cccc(Nc2ncc3nc(-c4ccccc4)c(=O)n(C)c3n2)c1`, the Potency is over 11.4 µM in assay [1], 3.16 µM (active) in [3], over 9.22 µM in [6] and over 46 µM in assay [7]. For the same compound, the activity change, negative = inhibition in [2] is -7.32%. The activity, negative = inhibition in assay [5] was 4.13%. Moreover, the Potency entry in assay [8], in assay [10], in assay [11], in assay [12] and in [14] was “inactive” throughout. Besides, the result in [13] was inactive.
Turning to `CCNc1ncc2nc(-c3ccccc3)c(=O)n(CCOC)c2n1`, the Potency was over 11.4 µM in assay [1], 3.16 µM (active) in [3], over 9.22 µM in assay [6] and over 46 µM in assay [7]. Also, the activity change, negative = inhibition in assay [2] is 22.2%; in assay [4], 22.8%. Also, the Potency result in assay [8], in [9], in assay [15], in assay [10], in assay [11] and in assay [12] was “inactive” throughout. Also, the Potency entry in [14] was “inactive”. The outcome in [13] was inactive.
As to `CN(Cc1ccco1)c1ccnc(-c2ccccc2C(F)(F)F)n1`, the Potency in assay [1] is over 11.4 µM; in assay [3] it was 2.51 µM (active); in [6], over 46 µM; in assay [7] it was over 46 µM; in assay [16], 7.94 µM (active). In addition, the activity change, negative = inhibition is 2.94% in [2] and -8.64% in [4]. Moreover, the activity, negative = inhibition in assay [5] was -4.79%. Also, the Potency entry in [8], in [9], in [10], in assay [11] and in assay [12] was “inactive” throughout. Besides, in assay [13], the result was inactive.
